# In the supplement of paper PMC4022240:
# ± gives the standard deviation.
# T1: HaloTag-ATRX ADD domain (163-292)
# T1 chain: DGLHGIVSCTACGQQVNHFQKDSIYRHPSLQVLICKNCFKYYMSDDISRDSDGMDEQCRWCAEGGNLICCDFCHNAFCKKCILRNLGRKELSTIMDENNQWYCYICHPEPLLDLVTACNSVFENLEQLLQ
# Legend:
# Experiment in all cases: peptide microarray binding signal (635 nm), min-max normalized on array (fraction of array maximum); higher = stronger binding
# Settings in all cases: peptide region: H3 1-13
# [1] = molecular target: T1, HaloTag-ATRX ADD domain (163-292)
# Method: (§1)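 Histone 13-mer peptides were synthesized as cellulose conjugates with a C-terminal 20-atom PEG linker and printed in triplicate on nitrocellulose. The sequence given is the unmodified backbone; PTMs (Kme1/2/3, Kac, Sph/Tph, Rme/Rme2a/Rme2s, Rcit) are listed in the label and the 'peptide modifications' condition. Slides were probed at 4 °C for 1 h with biotin-labelled (HQ)5-HaloTag reader fusions (ATRX-ADD, ING2-PHD) then streptavidin-Alexa647, or with rabbit histone antibodies then anti-rabbit Alexa647. The mean 635 nm signal of the triplicate spots was scaled 0-1 between the lowest and highest values on each array.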
# [2] = molecular target: HaloTag-ING2 PHD (mouse Ing2 200-280)
# Method: as §1
# [3] = molecular target: anti-H3K4me3 antibody ab8580
# Method: as §1
# [4] = molecular target: anti-H3K9me3 antibody ab8898
# Method: as §1
# [5] = peptide modifications: H3R8cit H3K9me3, binder concentration: 1:2,000 dilution
# [6] = peptide modifications: H3R8cit H3K9me3, binder concentration: 1:10,000 dilution
# [7] = peptide modifications: H3R8cit, binder concentration: 1:2,000 dilution
# [8] = peptide modifications: H3R8cit, binder concentration: 1:10,000 dilution
# [9] = peptide modifications: H3R8me1, binder concentration: 1:2,000 dilution
# [10] = peptide modifications: H3R8me1, binder concentration: 1:10,000 dilution
# [11] = peptide modifications: H3R8me1 H3K9ac, binder concentration: 1:2,000 dilution
# [12] = peptide modifications: H3R8me1 H3K9ac, binder concentration: 1:10,000 dilution
# [13] = peptide modifications: H3R8me1 H3K9me1, binder concentration: 1:2,000 dilution
# [14] = peptide modifications: H3R8me1 H3K9me1, binder concentration: 1:10,000 dilution
# [15] = peptide modifications: H3R8me1 H3K9me2, binder concentration: 1:2,000 dilution
# [16] = peptide modifications: H3R8me1 H3K9me2, binder concentration: 1:10,000 dilution
# [17] = peptide modifications: H3R8me1 H3K9me3, binder concentration: 1:2,000 dilution
# [18] = peptide modifications: H3R8me1 H3K9me3, binder concentration: 1:10,000 dilution
# [19] = peptide modifications: H3R8me2a H3K9ac, binder concentration: 1:2,000 dilution
# [20] = peptide modifications: H3R8me2a H3K9ac, binder concentration: 1:10,000 dilution
# [21] = peptide modifications: H3R8me2a H3K9me1, binder concentration: 1:2,000 dilution
# [22] = peptide modifications: H3R8me2a H3K9me1, binder concentration: 1:10,000 dilution
# [23] = peptide modifications: H3R8me2a H3K9me2, binder concentration: 1:2,000 dilution
# [24] = peptide modifications: H3R8me2a H3K9me2, binder concentration: 1:10,000 dilution
binder,measurement,setting,value
ARTKQTARKSTGG [H3 1-13 A R T K Q T A Rcit Kme3 S T G G],peptide microarray binding signal,"[1]; peptide modifications: H3R8cit H3K9me3, binder concentration: 50 nM",0.325 ± 0.047
same,peptide microarray binding signal,"[1]; peptide modifications: H3R8cit H3K9me3, binder concentration: 500 nM",0.387 ± 0.024
same,peptide microarray binding signal,"[2]; peptide modifications: H3R8cit H3K9me3, binder concentration: 10 nM",0.0423 ± 0.0029
same,peptide microarray binding signal,"[2]; peptide modifications: H3R8cit H3K9me3, binder concentration: 100 nM",0.055 ± 0.0029
same,peptide microarray binding signal,[3]; [5],0.0234 ± 0.008
same,peptide microarray binding signal,[3]; [6],0.0152 ± 0.0012
same,peptide microarray binding signal,[4]; [5],0.331 ± 0.019
same,peptide microarray binding signal,[4]; [6],0.296 ± 0.055
ARTKQTARKSTGG [H3 1-13 A R T K Q T A Rcit K S T G G],peptide microarray binding signal,"[1]; peptide modifications: H3R8cit, binder concentration: 50 nM",0.00727 ± 0.00022
same,peptide microarray binding signal,"[1]; peptide modifications: H3R8cit, binder concentration: 500 nM",0.0196 ± 0.0019
same,peptide microarray binding signal,"[2]; peptide modifications: H3R8cit, binder concentration: 10 nM",0.0125 ± 0.004
same,peptide microarray binding signal,"[2]; peptide modifications: H3R8cit, binder concentration: 100 nM",0.0291 ± 0.013
same,peptide microarray binding signal,[3]; [7],0.000359 ± 9.7e-06
same,peptide microarray binding signal,[3]; [8],0.000456 ± 9.9e-06
same,peptide microarray binding signal,[4]; [7],0.000785 ± 7.6e-05
same,peptide microarray binding signal,[4]; [8],0.000404 ± 4.4e-06
ARTKQTARKSTGG [H3 1-13 A R T K Q T A Rme K S T G G],peptide microarray binding signal,"[1]; peptide modifications: H3R8me1, binder concentration: 50 nM",0.00875 ± 0.0009
same,peptide microarray binding signal,"[1]; peptide modifications: H3R8me1, binder concentration: 500 nM",0.0184 ± 0.00056
same,peptide microarray binding signal,"[2]; peptide modifications: H3R8me1, binder concentration: 10 nM",0.005013 ± 5e-05
same,peptide microarray binding signal,"[2]; peptide modifications: H3R8me1, binder concentration: 100 nM",0.0155 ± 0.0047
same,peptide microarray binding signal,[3]; [9],0.000717 ± 4.6e-05
same,peptide microarray binding signal,[3]; [10],0.000685 ± 2.6e-05
same,peptide microarray binding signal,[4]; [9],0.00071 ± 4.4e-05
same,peptide microarray binding signal,[4]; [10],0.000519 ± 5.6e-06
ARTKQTARKSTGG [H3 1-13 A R T K Q T A Rme Kac S T G G],peptide microarray binding signal,"[1]; peptide modifications: H3R8me1 H3K9ac, binder concentration: 50 nM",0.00721 ± 8e-05
same,peptide microarray binding signal,"[1]; peptide modifications: H3R8me1 H3K9ac, binder concentration: 500 nM",0.0187 ± 0.0017
same,peptide microarray binding signal,"[2]; peptide modifications: H3R8me1 H3K9ac, binder concentration: 10 nM",0.0141 ± 0.00051
same,peptide microarray binding signal,"[2]; peptide modifications: H3R8me1 H3K9ac, binder concentration: 100 nM",0.0352 ± 0.0065
same,peptide microarray binding signal,[3]; [11],0.00179 ± 0.00022
same,peptide microarray binding signal,[3]; [12],0.000628 ± 6.7e-06
same,peptide microarray binding signal,[4]; [11],0.00122 ± 4.2e-05
same,peptide microarray binding signal,[4]; [12],0.000807 ± 1.5e-05
ARTKQTARKSTGG [H3 1-13 A R T K Q T A Rme Kme S T G G],peptide microarray binding signal,"[1]; peptide modifications: H3R8me1 H3K9me1, binder concentration: 50 nM",0.0189 ± 0.0012
same,peptide microarray binding signal,"[1]; peptide modifications: H3R8me1 H3K9me1, binder concentration: 500 nM",0.0502 ± 0.0023
same,peptide microarray binding signal,"[2]; peptide modifications: H3R8me1 H3K9me1, binder concentration: 10 nM",0.0183 ± 0.0025
same,peptide microarray binding signal,"[2]; peptide modifications: H3R8me1 H3K9me1, binder concentration: 100 nM",0.0398 ± 0.0084
same,peptide microarray binding signal,[3]; [13],0.00206 ± 9e-05
same,peptide microarray binding signal,[3]; [14],0.00108 ± 5e-05
same,peptide microarray binding signal,[4]; [13],0.00319 ± 0.00084
same,peptide microarray binding signal,[4]; [14],0.00202 ± 3.2e-05
ARTKQTARKSTGG [H3 1-13 A R T K Q T A Rme Kme2 S T G G],peptide microarray binding signal,"[1]; peptide modifications: H3R8me1 H3K9me2, binder concentration: 50 nM",0.0149 ± 0.00099
same,peptide microarray binding signal,"[1]; peptide modifications: H3R8me1 H3K9me2, binder concentration: 500 nM",0.0405 ± 0.00097
same,peptide microarray binding signal,"[2]; peptide modifications: H3R8me1 H3K9me2, binder concentration: 10 nM",0.0115 ± 0.00013
same,peptide microarray binding signal,"[2]; peptide modifications: H3R8me1 H3K9me2, binder concentration: 100 nM",0.0224 ± 0.00044
same,peptide microarray binding signal,[3]; [15],0.00179 ± 7.7e-05
same,peptide microarray binding signal,[3]; [16],0.00108 ± 5.7e-05
same,peptide microarray binding signal,[4]; [15],0.00208 ± 0.00038
same,peptide microarray binding signal,[4]; [16],0.0019 ± 6.5e-05
ARTKQTARKSTGG [H3 1-13 A R T K Q T A Rme Kme3 S T G G],peptide microarray binding signal,"[1]; peptide modifications: H3R8me1 H3K9me3, binder concentration: 50 nM",0.398 ± 0.0051
same,peptide microarray binding signal,"[1]; peptide modifications: H3R8me1 H3K9me3, binder concentration: 500 nM",0.396 ± 0.0076
same,peptide microarray binding signal,"[2]; peptide modifications: H3R8me1 H3K9me3, binder concentration: 10 nM",0.0338 ± 0.011
same,peptide microarray binding signal,"[2]; peptide modifications: H3R8me1 H3K9me3, binder concentration: 100 nM",0.0759 ± 0.034
same,peptide microarray binding signal,[3]; [17],0.0426 ± 0.012
same,peptide microarray binding signal,[3]; [18],0.0253 ± 0.013
same,peptide microarray binding signal,[4]; [17],0.258 ± 0.015
same,peptide microarray binding signal,[4]; [18],0.171 ± 0.017
ARTKQTARKSTGG [H3 1-13 A R T K Q T A Rme2a Kac S T G G],peptide microarray binding signal,"[1]; peptide modifications: H3R8me2a H3K9ac, binder concentration: 50 nM",0.0172 ± 0.00041
same,peptide microarray binding signal,"[1]; peptide modifications: H3R8me2a H3K9ac, binder concentration: 500 nM",0.0506 ± 0.0025
same,peptide microarray binding signal,"[2]; peptide modifications: H3R8me2a H3K9ac, binder concentration: 10 nM",0.0458 ± 0.0028
same,peptide microarray binding signal,"[2]; peptide modifications: H3R8me2a H3K9ac, binder concentration: 100 nM",0.0544 ± 0.012
same,peptide microarray binding signal,[3]; [19],0.00338 ± 0.00042
same,peptide microarray binding signal,[3]; [20],0.00285 ± 0.00048
same,peptide microarray binding signal,[4]; [19],0.00364 ± 0.00047
same,peptide microarray binding signal,[4]; [20],0.00179 ± 4.5e-05
ARTKQTARKSTGG [H3 1-13 A R T K Q T A Rme2a Kme S T G G],peptide microarray binding signal,"[1]; peptide modifications: H3R8me2a H3K9me1, binder concentration: 50 nM",0.0352 ± 0.0011
same,peptide microarray binding signal,"[1]; peptide modifications: H3R8me2a H3K9me1, binder concentration: 500 nM",0.0882 ± 0.0059
same,peptide microarray binding signal,"[2]; peptide modifications: H3R8me2a H3K9me1, binder concentration: 10 nM",0.033 ± 0.0066
same,peptide microarray binding signal,"[2]; peptide modifications: H3R8me2a H3K9me1, binder concentration: 100 nM",0.0721 ± 0.0073
same,peptide microarray binding signal,[3]; [21],0.00366 ± 0.00063
same,peptide microarray binding signal,[3]; [22],0.00114 ± 3e-05
same,peptide microarray binding signal,[4]; [21],0.00186 ± 0.00023
same,peptide microarray binding signal,[4]; [22],0.00208 ± 7.7e-05
ARTKQTARKSTGG [H3 1-13 A R T K Q T A Rme2a Kme2 S T G G],peptide microarray binding signal,"[1]; peptide modifications: H3R8me2a H3K9me2, binder concentration: 50 nM",0.0425 ± 0.0031
same,peptide microarray binding signal,"[1]; peptide modifications: H3R8me2a H3K9me2, binder concentration: 500 nM",0.0913 ± 0.0063
same,peptide microarray binding signal,"[2]; peptide modifications: H3R8me2a H3K9me2, binder concentration: 10 nM",0.044 ± 0.0014
same,peptide microarray binding signal,"[2]; peptide modifications: H3R8me2a H3K9me2, binder concentration: 100 nM",0.06 ± 0.0041
same,peptide microarray binding signal,[3]; [23],0.00357 ± 0.00013
same,peptide microarray binding signal,[3]; [24],0.00314 ± 4.6e-05
same,peptide microarray binding signal,[4]; [23],0.00355 ± 0.00032
same,peptide microarray binding signal,[4]; [24],0.00334 ± 0.00031
